Potency and affinity values are given separately. Values without a mark were called inactive.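 The calls were made as follows: active = EC50 of 10 µM or lower; inactive = EC50 above 10 µM or not measured.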
Experiment: optical interference in Abeta FP readout, dose response, artefact control for IDE activator project, biochemical, fluorescence polarization (AID 588442)
Settings: FP artifact counterscreen, fluorescein-Abeta, no enzyme activity

SMILES | EC50 [µM]
C#CCOCCOCCOCCNc1nc(N2CCN(C(=O)CCCCCCCCCCNC(=O)[C@H]([C@@H](C)CC)n3cc(CCCCCN)nn3)CC2)nc(N2CCN(C(=O)CCCCCCCCCCNC(=O)[C@H]([C@@H](C)CC)n3cc(CCCCN=C(N)N)nn3)CC2)n1 | > 55.9
C#CCOCCOCCOCCNc1nc(N2CCN(C(=O)CCCCCCCCCCNC(=O)Cn3cc(CCCCCN)nn3)CC2)nc(N2CCN(C(=O)CCCCCCCCCCNC(=O)[C@H](CO)n3cc(CCCSC)nn3)CC2)n1 | > 54.7
C#CCOCCOCCOCCNc1nc(N2CCN(C(=O)CCCCCCCCCCNC(=O)Cn3cc(CCCCCN)nn3)CC2)nc(N2CCN(C(=O)CCCCCCCCCCNC(=O)Cn3cc(C[C@@H](C)O)nn3)CC2)n1 | > 54.7
